Out of some 69,000 compounds screened, about 8,600 (12%) showed an effect of 50% or more. Many of the other results were omitted from the sample, so strong results are more common in it than they were.

The subject of the assay is Plasmodium berghei. The assay can be described thus: Screen against P. berghei liver stage (PbLuc), transformed with Luciferase, at 10uM. Particulars: tested at 10 uM. The assay is classed as functional, HepG2.
`Cc1ccnc(NC(=O)C(C)Cn2cncn2)c1` (stereo unspecified): the INHIBITION worked out at 28.4%.

In the case of `COCc1nn(C(C)C)c2c1CCN(Cc1cccs1)C2`, the INHIBITION is 23.5%.

For `CN(C)CCN1C(=O)CCCC12CCCN(C(=O)c1cc[nH]n1)C2` (stereo unspecified), the INHIBITION was determined as 34.5%.

Turning to `CC(C)N1CCC(CNC(=O)CCc2cc(F)ccc2F)C1` (stereo unspecified), the INHIBITION is listed as -20.3%.

On to `Cn1cnnc1CCC(=O)N1CCCC(OCc2cccnc2)C1` (stereo unspecified), for which the INHIBITION is recorded as 51%.

With `Cc1c(NCc2ccc(C#N)cc2)cccc1S(=O)(=O)NC1CC1`, the INHIBITION stood at 73.9%.

Turning to `O=c1[nH][nH]c2cn(-c3ccc(Br)cc3)c(=O)n12`, the INHIBITION is listed as 46.4%.

`Cc1cc(-c2cnc(N3CCC(O)CC3)nc2C(C)C)on1`: the INHIBITION stood at 59.4%.

Turning to `NC(=O)c1ccc(N2CCCCC2)c(NC(=O)c2cc(Br)ccc2Cl)c1`, the INHIBITION is given as 81.2%.

For `CCc1nc(NC(=O)N(C)Cc2ccoc2)nn1C`, the INHIBITION amounted to 63.6%.

As for `O=C(C1CCC1)N1C[C@@H]2CN(c3ccccc3)C(=O)[C@@H]2C1`, the INHIBITION was 46.9%.

Regarding `CC(=O)c1cccc(NC(=O)N(CCO)C2CCc3ccccc32)c1` (stereo unspecified), the INHIBITION was found to be 24.8%.

Turning to `CC(=O)N(Cc1ccoc1)C1CCCCC1`, the INHIBITION is on record as -29.5%.

Regarding `CCSc1ncc(CN2CCN(c3nc(C)cnc3C)CC2)cn1`, the INHIBITION turned out to be -50.8%.

Take `Cc1noc(C)c1CN1CC2(CCN(Cc3c[nH]cn3)CC2)CC1=O`: the INHIBITION was found to be -27.6%.

`O=C(CCCn1cncn1)NC1(c2ccccc2)CCC1`: the INHIBITION was determined as -21.5%.

For the molecule `CS(=O)(=O)Nc1ccc2c(c1)NC(=O)CC2c1cnn2cccnc12` (stereo unspecified), the INHIBITION is given as -27.5%.

With `CC(=O)N1CCN(CCOc2ccc(F)cc2)CC(C(N)=O)C1` (stereo unspecified), the INHIBITION was 12.3%.

With `COc1cc(CN2CC[C@@]3(CCCO3)[C@@H](O)C2)ccc1F`, the INHIBITION was determined as 44.9%.

`O=C(c1ccccn1)N1CCC2(CC1)COC(COc1cccnc1)C2` (stereo unspecified): the INHIBITION came to 5.67%.

`CN(C)C(=O)c1cccc(NC(=O)c2cnn(C)c2)c1`: the INHIBITION stood at 52.4%.

In the case of `COc1ccc(N(c2ccc(C)cc2)c2ccc(C(=O)O)s2)cc1`, the INHIBITION is recorded as 27.8%.

Turning to `O=C1NCCN(CC2CC2)C12CCN(Cc1ccco1)CC2`, the INHIBITION is recorded as 45.5%.

For `COc1cc2c(nn1)CCN(Cc1noc(CC(C)C)n1)C2`, the INHIBITION came to 17.4%.

With `CS(=O)(=O)N[C@@H]1CN(Cc2ccccc2)C[C@H]1O`, the INHIBITION stood at 22.8%.

Regarding `O=C(C1=CC2(CCN(CCO)CC2)c2ccccc21)N1CCCC1`, the INHIBITION was 13.6%.

Consider `Cc1ccc(NC2CCN(C(=O)CCc3nccs3)CC2)nn1`, for which the INHIBITION turned out to be -48.4%.

As to `COCC1N(C(=O)c2ccc3c(c2)OCCCO3)C2CCC1(O)CC2` (stereo unspecified), the INHIBITION was determined as -35.3%.

`CCOC1COC2(CCN(Cc3ccco3)CC2)C1` (stereo unspecified): the INHIBITION came out at -2.35%.

For the molecule `O=C(O)c1ccc(=O)n(CC(c2ccc(F)cc2)N2CCCCCC2)c1` (stereo unspecified), the INHIBITION is listed as 14.65%.

Turning to `COc1ccc(NC(=O)Cc2c(C)nn(C)c2C)cc1F`, the INHIBITION was 47.3%.

Regarding `O=C(c1ccnnc1)N1CC[C@H]2C[C@H](c3ccncn3)O[C@@H]2C1`, the INHIBITION worked out at 25.2%.

Consider `c1cnc(NCc2cncc3c2CCN(CC2CC2)C3)nc1`, for which the INHIBITION is given as 48.4%.

Regarding `CC(=O)N1CCc2nc(N3CCCC3)nc(C)c2C1`, the INHIBITION amounted to 34.6%.

With `COCC(=O)N1CCC2(CC1)CN(c1ncccn1)CCO2`, the INHIBITION is given as 57.9%.

For the molecule `COc1ccc(-c2nnc(CNCCn3cc(C)cn3)o2)cc1`, the INHIBITION is listed as 5.7%.

For the molecule `CCC(=O)NC1CCN(c2cccc(OC(F)(F)F)c2)C1=O` (stereo unspecified), the INHIBITION came out at 40.6%.

For the molecule `CC(=O)N1CCCC1c1cccc(NCc2ccccc2F)n1` (stereo unspecified), the INHIBITION is 64.1%.

In the case of `O=C(c1ccco1)N1C[C@@H]2CN(c3ccccn3)C[C@@H]2C1`, the INHIBITION is 5.04%.

Turning to `Cn1cc(C(=O)CC2CCCN2C(=O)c2ccncc2F)cn1` (stereo unspecified), the INHIBITION was 10%.

Turning to `CC1=NN(CC(=O)N2CC[C@@H]3[C@@H](CCC(=O)N3CC(C)C)C2)CC1`, the INHIBITION stood at 56.7%.

`COC(=O)[C@H](C)NC(=O)Cn1ccc2ccc(F)cc21`: the INHIBITION was 50.8%.

For `CC(C)CC(NC(=O)c1cccc(F)c1F)C(=O)Nc1cc[nH]n1` (stereo unspecified), the INHIBITION is on record as -36.4%.

With `Cc1cnc(N2CCN(C(C)C(N)=O)CC2)nc1` (stereo unspecified), the INHIBITION was found to be 19%.

As to `FC(F)(F)CCc1ccnc(NC2CCC(n3cnnc3)CC2)n1` (stereo unspecified), the INHIBITION turned out to be 32.3%.

Turning to `Cc1nc(CC(=O)N2CCc3nc(-c4cnccn4)nc(O)c3C2)cs1`, the INHIBITION was 59.3%.

As to `CCOCc1ncn2c1CN(C(=O)Nc1ccccc1)CC2`, the INHIBITION came to -27%.

For the molecule `COC1COC2(CCN(C(=O)c3ccccc3F)CC2)C1` (stereo unspecified), the INHIBITION is 62.9%.

Consider `CC(C(N)=O)n1nc(-c2cccs2)cc(N)c1=O` (stereo unspecified), for which the INHIBITION is 17.4%.

With `NC(=O)C1(CCCc2cccnc2)CCCN(c2ncccn2)C1` (stereo unspecified), the INHIBITION came to 0.932%.

With `COc1cc(C)sc1C(=O)N1CCC(Nc2cccnc2)CC1`, the INHIBITION amounted to 18.5%.

The values above are taken from ChEMBL document CHEMBL4513216, “Probing the Open Global Health Chemical Diversity Library for Multistage-Active Starting Points for Next-Generation Antimalarials” (ACS Infect Dis, 2020).
